Experiments:
[1] = qHTS profiling of the MIPE4 collection as inhibitors of Plasmodium falciparum (3D7) proliferation (AID 743344);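 also: scaled between DMSO vehicle wells and 0.29 µM artemisinin as full inhibition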; conditions: P. falciparum 3D7 in erythrocytes, SYBR Green DNA fluorescence, 72 h; at 28.5 µM unless noted
In short: (§1)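 Parasite DNA was quantified by SYBR Green I fluorescence (ex 485, em 535 nm) after overnight lysis in saponin/Triton buffer at room temperature. Cultures at 0.3% parasitemia and 2.5% hematocrit were first exposed to compound for 72 h at 37 C; signals were normalised to artemisinin (0.29 uM) and vehicle wells.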

[2] = qHTS profiling of the MIPE4 collection as inhibitors of Plasmodium falciparum (DD2) proliferation (AID 743345); conditions: P. falciparum Dd2 in erythrocytes, SYBR Green DNA, 72 h; at 28.5 µM unless noted
In short: as §1

**Q.** With O=C1Nc2ccc(Cl)cc2C(C#CC2CC2)(C(F)(F)F)O1 (centres undefined) as the compound, how does the parasite growth, % of DMSO control [1] read?
**A.** 40.8%

**Q.** What about the parasite growth remaining, % of DMSO control (lower = more inhibition) [2] of the same compound?
**A.** 76%

**Q.** Which parasite growth, % of DMSO control [1] does the source give for N#CC1(c2ccc(NC(=O)c3cccnc3NCc3ccncc3)cc2)CCCC1 here?
**A.** 18.4%

**Q.** For COC(=O)N[C@H](C(=O)N1CCC[C@@H]1c1ncc(-c2ccc(-c3ccc(-c4cnc([C@@H]5CCCN5C(=O)[C@@H](NC(=O)OC)C(C)C)[nH]4)cc3)cc2)[nH]1)C(C)C, which parasite growth, % of DMSO control [1] is on record?
**A.** 9.52%

**Q.** What about the parasite growth remaining, % of DMSO control (lower = more inhibition) [2] of the same compound?
**A.** 9.13%

**Q.** With N[C@H](CSC(c1ccccc1)(c1ccccc1)c1ccccc1)C(=O)O as the compound, how does the parasite growth, % of DMSO control [1] read?
**A.** 10.7%

**Q.** And the parasite growth remaining, % of DMSO control (lower = more inhibition) [2]?
**A.** 86.8%

**Q.** Which parasite growth, % of DMSO control [1] does the source give for CC#CCn1c(N2CCC[C@@H](N)C2)nc2c1c(=O)n(Cc1nc(C)c3ccccc3n1)c(=O)n2C here?
**A.** 58%

**Q.** And the parasite growth remaining, % of DMSO control (lower = more inhibition) [2]?
**A.** 22.5%

From PubChem BioAssay (NCATS)
